Experimental data: PubChem BioAssay (NCATS)
Inconclusive results are not listed. Active and inactive are the calls of the source. The call rests on the fitted dose curve; in most records, active means well fitted inhibition curve with a large enough effect; inconclusive means small, poorly fitted or top-dose-only effect; inactive means flat fitted curve, though single readings scatter.

Tests used:
[1] = target: Glutathione peroxidase 1 (Homo sapiens) (UniProt P07203); test: Primary qHTS Assay for Inhibitors of Recombinant Selenoprotein Glutathione Peroxidase 1 (GPX1) (AID 1845191); further: nearly all actives have a fitted effect of over 65% in size
Sequence of Glutathione peroxidase 1 (Homo sapiens) (P07203 whole entry, looked up): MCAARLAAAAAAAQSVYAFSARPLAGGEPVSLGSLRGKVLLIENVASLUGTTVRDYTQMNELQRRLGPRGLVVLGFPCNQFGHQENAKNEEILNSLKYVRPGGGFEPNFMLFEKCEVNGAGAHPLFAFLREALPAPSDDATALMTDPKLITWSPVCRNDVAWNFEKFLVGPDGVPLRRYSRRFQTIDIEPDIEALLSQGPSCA
In short: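 Recombinant GPX1 (10 nM final) was preincubated with compound for 30 min at room temperature, then reacted with 1 mM GSH, 0.5 mM CHP, 0.5 mM NADPH and 100 nM glutathione reductase; NADPH fluorescence (340/450 nm) was read at 0 and 15 min.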

[2] = target: Phospholipid hydroperoxide glutathione peroxidase GPX4 (Homo sapiens) (UniProt P36969); test: Primary qHTS Assay for Inhibitors of Recombinant Selenoprotein Glutathione Peroxidase 4 (GPX4) (AID 1845192); further: nearly all actives have a fitted effect of over 65% in size; on activity change, negative = inhibition: series mostly up to about 50 µM; on the % scale 0 is the no-effect control and ±100 the full control effect
Sequence of Phospholipid hydroperoxide glutathione peroxidase GPX4 (Homo sapiens) (P36969 whole entry, looked up): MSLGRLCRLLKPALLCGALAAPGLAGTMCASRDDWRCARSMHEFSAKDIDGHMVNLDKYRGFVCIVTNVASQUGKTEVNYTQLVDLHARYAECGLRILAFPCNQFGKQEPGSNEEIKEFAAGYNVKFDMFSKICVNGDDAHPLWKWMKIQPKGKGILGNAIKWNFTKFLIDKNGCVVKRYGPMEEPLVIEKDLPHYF
In short: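 GR-coupled readout: 100 nM GR, 1 mM GSH, 0.5 mM NADPH; NADPH fluorescence (ex 340/em 450 nm) read at t=0 and after 15 min RT. GPX4 200 nM, preincubated 30 min with compound; substrate 0.5 mM CHP.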

[3] = target: Luciferin 4-monooxygenase (Photinus pyralis) (UniProt P08659); test: Primary firefly luciferase (FLuc) qHTS assay for identification of artifact compounds. (AID 1845220); further: nearly all actives have a fitted effect of over 60% in size;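 on activity change, negative = inhibition: series mostly up to about 54 µM; plate controls were DMSO vehicle for no effect and no enzyme for full effect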
In short: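 Reaction readout was CCD-imaged luminescence, taken 5 min after adding 10 nM purified firefly enzyme to compound-treated wells holding 10 uM luciferin and ATP in pH 7.6 buffer.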

C[C@@]12CC3(S(=O)(=O)O)OC(O1)[C@]1(COC(=O)c4ccccc4)[C@H]3C[C@]21O[C@@H]1O[C@H](CO)[C@@H](O)[C@H](O)[C@H]1O
inactive: Potency [1] | Potency [2] | Potency [3]

CC(C)N(CCCNC(=O)Nc1ccc(C(C)(C)C)cc1)C[C@H]1O[C@@H](n2ccc3c(N)ncnc32)[C@H](O)[C@@H]1O
inactive: Potency [1] | Potency [2] | Potency [3]

CC(C)(O)C(O)C(=O)OCc1ccc(O[C@@H]2O[C@H](CO)[C@@H](O)[C@H](O)[C@H]2O)cc1 (stereo not given in full)
inactive: Potency [1] | Potency [2] | Potency [3]

CC(=O)/C=C/C1(O)C(C)(C)CC(O)CC1(C)O (stereo not given)
inactive: Potency [1] | Potency [2] | Potency [3]

CC1(C)C=Cc2c(ccc3c2N=C2C(C)(C)[C@@H]4C[C@]56CCCN5C(=O)[C@@]4(C[C@]23O)NC6=O)O1
inactive: Potency [1] | Potency [2] | Potency [3]

CCCC1=CC2=C(CO1)C(=O)C(C)(O)C(OC(=O)c1c(C)cc(OC)cc1O)C2 (stereo not given)
inactive: Potency [1] | Potency [2] | Potency [3]

CC1(C)C[C@H]2C=C(C=O)[C@]3(C(=O)O)C[C@]3(C)[C@H]2C1
inactive: Potency [1] | Potency [2] | Potency [3]

CCC(C)C(C(=O)O)N1Cc2c(OCC=C(C)C)c(C)c(OC)c(C(=O)O)c2C1=O (stereo not given)
inactive: Potency [1] | Potency [2] | Potency [3]

COc1cccc(Cn2ncc3c4sc(S(C)=O)cc4n(C)c3c2=O)c1 (stereo not given)
inactive: Potency [1] | Potency [2] | Potency [3]

CCOC(=O)C1=C(N)Oc2ccc(Cl)cc2C1C(C#N)C(=O)OCC (stereo not given)
inactive: Potency [1] | Potency [2] | Potency [3]

C=C1C(=O)O[C@@H]2CC(C)=C([C@@H](C)CCCOC(C)=O)[C@@H](O)[C@H]12
inactive: Potency [1] | Potency [2] | Potency [3]

COc1c2cc(c(O[C@@H]3O[C@H](CO)[C@@H](O)[C@H](O)[C@H]3O)c1OC)CCCCC(O)CCc1ccc(O)c-2c1 (stereo not given in full)
inactive: Potency [1] | Potency [2] | Potency [3]

CC1CC(=O)C2=C(O1)OC1(C)CCC3C(C)(C)C4OC4C(=O)C3(C)C1C2 (stereo not given)
inactive: Potency [1] | Potency [2] | Potency [3]

CC(=O)O[C@@H](C[C@@H]1C=C(C)C(=O)O1)[C@H](C)[C@H]1CCC2[C@@]3(C)CC[C@H](O[C@@H]4O[C@H](CO)[C@@H](O)[C@H](O)[C@H]4O[C@@H]4O[C@@H](C)[C@H](O)[C@@H](O)[C@H]4O)C(C)(C)C3CC[C@@]2(C)[C@@]12COC(=O)C2 (stereo not given in full)
inactive: Potency [1] | Potency [2] | activity change, negative = inhibition [3] -7.53% [at 11.6 µM]

COC(=O)C[C@H]1C(C)(C)[C@H](OC(=O)C(C)C)C2CC3=C4CC(=O)O[C@@H](c5ccoc5)[C@]4(C)CCC3[C@@]1(C)C2=O (stereo not given in full)
inactive: Potency [1] | Potency [2] | Potency [3]

OC[C@H]1O[C@@H](OCc2ccccc2)[C@H](O)[C@@H](O)[C@@H]1O
inactive: Potency [1] | Potency [2] | Potency [3]

CC(C)=CC1C[C@](C)(O)[C@@H]2[C@H]3CCC4[C@@]5(C)CC[C@H](O[C@@H]6OC[C@H](O)[C@H](O[C@@H]7O[C@H](CO[C@@H]8O[C@H](CO)[C@@H](O)[C@H](O)[C@H]8O)[C@@H](O)[C@H](O)[C@H]7O)[C@H]6O[C@@H]6O[C@@H](C)[C@H](O)[C@@H](O)[C@H]6O)C(C)(C)[C@@H]5CC[C@@]4(C)[C@@]34CO[C@@]2(C4)O1 (stereo not given in full)
inactive: Potency [1] | Potency [2] | outcome [3] inactive [at 11.6 µM]

CSCC1OC(n2cnc3c(N)ncnc32)C(O)C1O (stereo not given)
inactive: Potency [1] | Potency [2] | Potency [3]

C/C=C/C=C/C=C/C(=O)OC1C=C2C(O)OC(=O)[C@]2(O)[C@@]2(C)CCCC(C)(C)[C@H]12 (stereo not given in full)
inactive: Potency [1] | Potency [2] | Potency [3]

CC(=O)NC(C(=O)OC1CCC(C)(C)C2CC=C3C(=O)OCC3C12C)C(C)C (stereo not given)
inactive: Potency [1] | Potency [2] | Potency [3]

COC1OC(O)C2(CCC3(O2)C(C)CC2OC(=O)C4(C)CCCC3(C)C24)C1O (stereo not given)
inactive: Potency [1] | Potency [2] | Potency [3]

CC(=O)c1c(C)cccc1O[C@@H]1O[C@H](CO)[C@@H](O)[C@H](O)[C@H]1O
inactive: Potency [1] | Potency [2] | Potency [3]

O=C1OC(c2ccc(O)cc2)C(O)=C1Cc1ccccc1 (stereo not given)
inactive: Potency [1] | Potency [2] | Potency [3]

C=C1CCC2(OC1)OC1CC3C4CC=C5CC(O)CC(O[C@@H]6OC[C@H](OC(=O)C(O)C(C)CC)[C@H](O)[C@H]6O[C@@H]6O[C@@H](C)[C@H](O)[C@@H](O)[C@H]6O)C5(C)C4CCC3(C)C1C2C (stereo not given in full)
inactive: Potency [1] | Potency [2] | activity change, negative = inhibition [3] 0.354% [at 11.6 µM]

COc1cc(C[C@@]2(O)CO[C@@H](c3ccc(O[C@@H]4O[C@H](CO)[C@@H](O)[C@H](O)[C@H]4O)c(OC)c3)[C@H]2CO)ccc1O
inactive: Potency [1] | Potency [2] | Potency [3]

C=C1CC[C@@]2(OC1)O[C@H]1CC3C4CC=C5C[C@@H](O[C@@H]6O[C@@H](C)[C@H](O)[C@@H](O)[C@H]6O)C[C@@H](O[C@@H]6O[C@H](C)[C@H](O)[C@H](O)[C@H]6O[C@@H]6O[C@@H](C)[C@H](O)[C@@H](O)[C@H]6O)[C@]5(C)C4CC[C@]3(C)[C@H]1[C@@H]2C (stereo not given in full)
inactive: Potency [1] | Potency [2] | outcome [3] inactive [at 11.6 µM]

O=C(O)CC/C=C\C[C@H]1CO[C@@H](c2ccccc2Cl)O[C@H]1c1ccccc1O
inactive: Potency [1] | Potency [2] | Potency [3]

O=C(Cn1c2ccccc2c2nc3n(c(=O)c21)CCS3)N1CCCC1
inactive: Potency [1] | Potency [2] | Potency [3]

CC[C@H]1OC(=O)[C@H](C)C(=O)[C@H](C)[C@@H](OC2O[C@H](C)C[C@H](N(C)C)[C@H]2O)[C@@H](C)C[C@@H](C)C(=O)/C=C/[C@]1(C)O (stereo not given in full)
inactive: Potency [1] | Potency [2] | Potency [3]

COc1cc(/C=C/C(=O)O[C@H]2[C@H](O)[C@@H](CO)O[C@@]2(CO)O[C@H]2O[C@H](CO)[C@@H](O)[C@H](O)[C@H]2O)cc(OC)c1O
inactive: Potency [1] | Potency [2] | Potency [3]

C=CC(C)(C)C12Nc3c(ccc4c3OC(C)(C)C=C4)C1(O)CC1C(=O)N3CCCC3C(=O)N12 (stereo not given)
inactive: Potency [1] | Potency [2] | Potency [3]

C[C@@H]1O[C@@H](O[C@H]2[C@H](Oc3cc(O)c(C(=O)CCc4ccc(O)cc4)c(O)c3)O[C@H](CO)[C@@H](O)[C@@H]2O)[C@H](O)[C@H](O)[C@H]1O
inactive: Potency [1] | Potency [2] | Potency [3]

C=C1C(O)C(OC(=O)c2ccccc2)C2C(C)(C(=O)O)CCCC2(C)C1CC/C(C)=C\CO (stereo not given)
inactive: Potency [1] | Potency [2] | Potency [3]

CC1CCC2C(C)(C)[C@H](O)CC[C@]2(C)C12Cc1c(O)cc3c(c1O2)CN(C(CCC(=O)O)C(=O)O)C3=O (stereo not given in full)
inactive: Potency [1] | Potency [2] | Potency [3]

OC[C@@]1(O)CO[C@@H](OC[C@H]2O[C@@H](OCc3ccccc3)[C@H](O)[C@@H](O)[C@@H]2O)[C@@H]1O
inactive: Potency [1] | Potency [2] | Potency [3]
